PDI turbidity: inhibitors of human protein disulfide isomerase. 0.052% of 350,000 active. inhibition, % at 10 µM. P07237. PDI insulin aggregation turbidity, A650, 90 min. AID 588391;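 active means mean inhibition across replicates of 30% or more, whatever share of single replicates reach that level; inconclusive means mean inhibition below 30% while every single replicate reaches 30%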
AF4-AF9 inh: MLL-AF4/AF9 protein interaction inhibition; P42568; AlphaScreen, biotin-AF4 peptide binding to FLAG-AF9; inhibition, % at 10 µM; 0.47% of 350,000 active; AID 651704;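 active means every replicate reaching a set inhibition limit, whatever the replicate mean, cut at about 25% in these data; inconclusive means mean inhibition reaches that limit but some replicates miss it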
Target sequence (P42568 whole entry, looked up): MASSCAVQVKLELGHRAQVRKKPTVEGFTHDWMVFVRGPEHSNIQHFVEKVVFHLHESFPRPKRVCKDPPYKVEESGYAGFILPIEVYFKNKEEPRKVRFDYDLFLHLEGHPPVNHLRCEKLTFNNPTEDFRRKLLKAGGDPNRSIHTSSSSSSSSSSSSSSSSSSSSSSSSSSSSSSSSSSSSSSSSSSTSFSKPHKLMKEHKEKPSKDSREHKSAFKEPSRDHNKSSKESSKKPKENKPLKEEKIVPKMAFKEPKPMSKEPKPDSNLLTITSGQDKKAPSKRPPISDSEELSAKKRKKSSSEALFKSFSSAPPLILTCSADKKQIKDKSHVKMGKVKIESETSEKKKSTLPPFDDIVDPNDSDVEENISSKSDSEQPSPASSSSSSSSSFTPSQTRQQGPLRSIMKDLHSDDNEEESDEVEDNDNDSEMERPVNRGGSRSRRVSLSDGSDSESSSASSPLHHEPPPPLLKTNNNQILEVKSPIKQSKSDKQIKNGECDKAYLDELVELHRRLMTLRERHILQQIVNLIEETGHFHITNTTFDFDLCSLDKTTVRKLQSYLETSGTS
ERAP1 inh: ERAP1 (human) enzyme inhibition | AID 652197 | inhibition, % at 10.7 µM | recombinant ERAP1, Leu-AMC fluorescence, 60 min | 0.15% of 340,000 active;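 active means mean replicate inhibition of at least 30%, or all replicates individually reaching that 30% level; inactive means mean below 30% and not every replicate reaching it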
DENV2 CPE: inhibitors of DENV2 cytopathic effect; DENV2-infected cells, cytopathic effect rescue, plate reader; CPE inhibition, % at 9.99 µM; 1.7% of 350,000 active; AID 651640; in the data active means CPE inhibition above about 20%, passing the limit was not always enough; inconclusive means no clear call, values can overlap the other calls; tested in BHK-21 cells
ERp5 inh: ERp5 (human) disulfide isomerase inhibition | Q15084 | ERp5 insulin aggregation, absorbance 650 nm, 90 min | inhibition, % at 9.99 µM | 0.05% of 350,000 active;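 active means mean replicate inhibition above about 25%, with every replicate also reaching it, limit read from the data, passing the limit was not always enough; inconclusive means only one of those two criteria met; inactive means neither criterion met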
Large screens that a line does not name were inactive. Shown are actives, neighbours in structure and some others; about 1.8% of the full set was active somewhere.

O=C(NCCC1CCCCN1S(=O)(=O)c1ccccc1)C(=O)NCc1ccccn1 (stereo unspecified)	DENV2 CPE 92
NC(=O)C1CCN(C2=C(NS(=O)(=O)c3ccc(Cl)cc3)C(=O)c3ccccc3C2=O)CC1	none
CCOc1cc(OCC)cc(C(=O)N2CCC[C@H]2C(=O)N2CCC[C@H]2C(=O)NCc2ccc(F)cc2F)c1	none (no result: PDI turbidity)
O=C(COc1ccc(S(=O)(=O)N2CCOCC2)cc1Cl)N1CCCC1	AF4-AF9 inh 42
CN(C)CCCNc1oc(-c2ccccc2Cl)nc1S(=O)(=O)c1ccccc1	none
C[C@H](CO)N1C[C@H](C)[C@H](CN(C)Cc2ccc(-c3ccccc3)cc2)Oc2ccc(NC(=O)Nc3ccc4c(c3)OCO4)cc2C1=O	DENV2 CPE 24 (no result: PDI turbidity)
O=C(Cc1ccc(NC(=O)C2CCCN(C(=O)C3CC3)C2)cc1)Nc1cccc(C(=O)N2CCCC2)c1 (stereo unspecified)	DENV2 CPE 62
COCC(=O)N1CC2(C1)[C@@H](c1ccccc1)[C@@H](CO)N2C(=O)c1cccnc1	none (no result: PDI turbidity)
O=C(C[C@H]1C=C[C@@H](NC(=O)Nc2cc(F)ccc2F)[C@@H](CO)O1)NCc1ccccn1	none (no result: PDI turbidity)
COC(=O)C[C@H]1CC[C@@H]2[C@@H](COc3ccc(NC(=O)Nc4cccc(C#N)c4)cc3C(=O)N2C)O1	none (no result: PDI turbidity)
Cc1ccc(Sc2ncccc2C(=O)NCc2cc([N+](=O)[O-])ccc2O)cc1C	DENV2 CPE 58
CN1CCCCN2[C@@H](CO)[C@H](c3ccc(-c4ccccc4)cc3)[C@@H]2C1	DENV2 CPE 32 (no result: PDI turbidity)
O=C(Nc1ccccc1)N1CCCCN2[C@H](CO)[C@H](c3ccc(C#CC4CC4)cc3)[C@H]2C1	DENV2 CPE 34 (no result: PDI turbidity)
COc1ccc(CN(C)C[C@@H]2OCCCC[C@@H](C)Oc3ccc(NS(=O)(=O)c4cn(C)cn4)cc3C(=O)N([C@H](C)CO)C[C@@H]2C)cc1	DENV2 CPE 61 (no result: PDI turbidity)
C[C@@H]1CN([C@@H](C)CO)C(=O)c2cc(NS(C)(=O)=O)ccc2O[C@H]1CN(C)Cc1ccc(-c2ccccc2)cc1	DENV2 CPE 32 (no result: PDI turbidity)
COc1ccc2c3c(n(C)c2c1)[C@H](CO)N(Cc1nccs1)CC31CCN(C(C)=O)CC1	DENV2 CPE 27.0 (no result: PDI turbidity, ERAP1 inh, ERp5 inh)
Cc1cc2nc(NCCCO)n(CC(=O)c3cc(C(C)(C)C)c(O)c(C(C)(C)C)c3)c2cc1C	DENV2 CPE 32 (no result: ERAP1 inh)
Cc1cccc(N=O)n1	none (no result: PDI turbidity)
COc1ccccc1CNC(=O)C[C@H]1C[C@@H]2c3cc(NS(C)(=O)=O)ccc3O[C@@H]2[C@H](CO)O1	none (no result: PDI turbidity)
COc1cc2sc3cc(NCCCN4CCOCC4)ccc3c(=O)c2cc1OC	none (no result: ERAP1 inh)
CCN(CC)C1CCN(Cc2c(C(=O)N3CCCCCCC3)nc3ccc(Cl)cn23)C1 (stereo unspecified)	DENV2 CPE 35
CC(C)c1cccc(NC(=O)C[C@H]2CC[C@H]3[C@@H](COc4ccc(NC(=O)c5cnccn5)cc4C(=O)N3C)O2)c1	none (no result: PDI turbidity)
CCCN1CCN(C(=O)Cn2c(=O)oc3cc(S(=O)(=O)NCc4ccccc4)ccc32)CC1	none
Cc1noc(C)c1NC(=O)Nc1ccc2c(c1)C(=O)N([C@@H](C)CO)C[C@@H](C)[C@H](CN(C)S(=O)(=O)c1ccc(Cl)cc1)O2	DENV2 CPE 28 (no result: PDI turbidity)
CC(=O)Nc1ccc(NC(=O)CSc2nc(=O)n3cccc(C)c3n2)cc1	PDI turbidity 32
C[C@H]1CN([C@@H](C)CO)C(=O)c2cccc(NC(=O)Nc3ccc4c(c3)OCO4)c2O[C@@H]1CN(C)Cc1ccccc1	DENV2 CPE 39 (no result: PDI turbidity)
C[C@H](CO)N1C[C@H](C)[C@H](CN(C)C(=O)c2ccncc2)OCCCC[C@H](C)Oc2ccc(NS(=O)(=O)c3cn(C)cn3)cc2C1=O	DENV2 CPE 24 (no result: PDI turbidity)
CN1C(=O)[C@H]2[C@@H](/C=C/c3ccccc3)N3C(=O)CN(Cc4ccccc4)C(=O)[C@@]3(C)[C@H]2C1=O	none
C[C@@H]1CN([C@@H](C)CO)C(=O)c2cc(NS(=O)(=O)c3cn(C)cn3)ccc2O[C@@H](C)CCCCO[C@H]1CN(C)Cc1ccc(C(=O)O)cc1	none (no result: PDI turbidity)
O=C(CNC(=O)c1ccccc1F)NCCN1C(=O)S/C(=C\c2ccccc2Cl)C1=O	DENV2 CPE 81
O=C(Cc1ccncc1)NCC[C@@H]1CC[C@H](NC(=O)Nc2cccc(F)c2)[C@@H](CO)O1	none (no result: PDI turbidity)
COc1cccc(C#Cc2ccc([C@@H]3[C@@H](CO)N4C(=O)CN(C(C)=O)C[C@@H]34)cc2)c1	none (no result: PDI turbidity)
C[C@H](CO)N1C[C@H](C)[C@H](CN(C)CC2CCCCC2)Oc2c(NC(=O)C3CC3)cccc2C1=O	DENV2 CPE 36 (no result: PDI turbidity)

Screening results (PubChem)
